Lamin A splicing: LMNA splicing modulation. HeLa LMNA splicing GFP/RFP minigene ratio, 48 h. 200,000 compounds, 0.01% hits. Potency, µM (top dose mostly 46.1 µM), most hits filed as inhibitors; active = well fitted inhibition curve with a large enough effect in the signal ratio, with a control signal flat, not every such curve was filed as active; inconclusive = small, poorly fitted or top-dose-only effect, or effect the other way, or a change in a side signal; the % refers to the signal ratio
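Read-out is the ratio of GFP to DsRed2 object intensity, acquired by 488 nm laser-scanning cytometry on HeLa lamin A-EGFP minigene reporter cells. Compound incubation 48 hrs at 37 °C in Opti-MEM with 2% FBS; DMSO 0.5% final.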
HPGD block: HPGD (human) dehydrogenase inhibition; P15428; purified HPGD, NADH fluorescence kinetic, PGE2 substrate; Potency, µM, most hits filed as inhibitors; 150,000 compounds, 4.3% hits; AID 894
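NADH formation kinetics: reaction with 30 uM PGE2 and 1 mM NAD+ (final), 20 nM enzyme, Tris-HCl pH 8 with Tween 20, after 15 min compound preincubation at room temperature. Fluorescence change, last versus first of five reads.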
PNC inhibitor: inhibitors of perinucleolar compartment assembly. PC3M PTB-GFP, PNC prevalence imaging, 16 h; hits give low values. activity change (PNC), negative = inhibition, % at 10 µM. AID 2417. 140,000 compounds, 3.1% hits;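 active = readout at or below -70, meaning at least 70% loss of cells showing the perinucleolar compartment, a nuclear body marking cancer cells; inconclusive = readout between -30 and a set limit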
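Read-out is percentage of cells bearing a perinucleolar compartment, from automated 20x imaging of fixed, Hoechst-stained PC3M PTB-GFP cells. Cells were seeded 4 h, then exposed 16 h to compound (23 nl of library stock) in duplicate plates.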
ALDH1A1 inh: inhibitors of human aldehyde dehydrogenase 1A1. Purified ALDH1A1, NADH fluorescence, propionaldehyde substrate. Potency, µM (highest dose often 75.3 µM), hits mostly inhibitors. 220,000 compounds, 7.3% hits. AID 1030
Target sequence (P00352 whole entry, looked up): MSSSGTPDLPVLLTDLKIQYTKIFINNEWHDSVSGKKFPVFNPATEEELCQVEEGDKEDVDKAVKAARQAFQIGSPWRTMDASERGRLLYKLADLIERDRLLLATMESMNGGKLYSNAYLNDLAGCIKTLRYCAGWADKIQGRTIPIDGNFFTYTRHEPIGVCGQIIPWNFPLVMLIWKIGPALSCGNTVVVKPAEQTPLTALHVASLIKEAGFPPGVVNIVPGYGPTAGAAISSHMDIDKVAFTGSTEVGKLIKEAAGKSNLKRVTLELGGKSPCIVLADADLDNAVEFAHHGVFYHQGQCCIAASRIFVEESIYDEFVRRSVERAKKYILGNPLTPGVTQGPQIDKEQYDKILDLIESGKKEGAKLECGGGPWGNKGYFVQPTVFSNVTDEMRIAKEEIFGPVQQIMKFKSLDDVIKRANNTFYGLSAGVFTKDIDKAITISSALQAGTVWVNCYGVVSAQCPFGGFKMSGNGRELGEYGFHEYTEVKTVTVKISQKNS
ALOX12 inhib: 12-hLO (ALOX12) enzyme inhibition; 150,000 compounds, 0.12% hits; purified 12-hLO, xylenol orange hydroperoxide absorbance; Potency, µM (doses to about 57.1 µM), usual class: inhibitors; P18054; active = well fitted inhibition curve with a large enough effect; inconclusive = small, poorly fitted or top-dose-only effect; note: nearly all actives have a fitted effect of over 55% in size
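Hydroperoxide formation by human 12-lipoxygenase from 40 uM arachidonic acid was followed colorimetrically via ferric-xylenol orange complex, using the 573/405 nm absorbance ratio. Enzyme concentration was 150 nM, with 30 min reaction at room temperature.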
Large screens that a line does not name were inactive. The list is not random: actives were taken first. Their share in the collection is about 10%. Unless noted, calls come from the whole dose curve; as a rule, active = well fitted inhibition curve with a large enough effect (not every such curve was filed as active); inconclusive = small, poorly fitted or top-dose-only effect, or another doubt; inactive = no such curve, though single readings can be large or run the other way.

COc1ccc(OC)c(CN2CCN(C(=O)c3cccc4ccccc34)CC2)c1	Lamin A splicing inconclusive, PNC inhibitor inconclusive, ALDH1A1 inh 25µM
CCc1ccc(CNC(=O)CCc2c(C)nn(-c3ccc(N4CCCCC4)nn3)c2C)cc1	none (no result: HPGD block, PNC inhibitor, ALDH1A1 inh, ALOX12 inhib)
COc1cccc(NC(=O)C2C3CCC4C(CCC32)C4(Cl)Cl)c1 (configuration not stated)	PNC inhibitor inconclusive, ALDH1A1 inh 7.94µM
COc1cc2c(cc1OC)C(CC#N)=NC(C)(C)C2	ALDH1A1 inh 2µM
CC(=O)OCC(=O)[C@@]12OC(C)(C)OC1CC1C3CC(F)C4=CC(=O)C=C[C@@]4(C)[C@@]3(F)C(O)C[C@]12C (some centres not stated)	none (no result: Lamin A splicing, PNC inhibitor)
Cc1ccc(S(=O)(=O)N2CCOCC2)cc1C(=O)N1CCOCC1	none
Cc1cccc(-c2nnc(SCc3nc4ccccc4[nH]3)n2Cc2ccco2)c1	Lamin A splicing inconclusive (no result: HPGD block)
O=C(NNC(=S)NC(=O)c1ccccc1[N+](=O)[O-])c1ccccc1	PNC inhibitor inconclusive
CC(C)CN1C(=O)c2ccc(C(=O)Nc3ccncc3)cc2C1=O	Lamin A splicing inconclusive, ALDH1A1 inh 0.631µM
O=C(COC(=O)c1ccccn1)Nc1ccccc1Cl	ALDH1A1 inh 22.4µM
CC(=O)c1cc2c(cc1NC(=O)CN1CCCCCCC1)OCO2	ALDH1A1 inh 10µM
CCCC1(C)NC(=O)c2ccccc2O1 (configuration not stated)	none (no result: HPGD block, PNC inhibitor, ALOX12 inhib)
COc1ccc(-n2ncc(C(=O)Nc3ccc(C)cc3Cl)c2C2CCN(C(=O)OC(C)(C)C)CC2)cc1	none (no result: HPGD block, PNC inhibitor, ALDH1A1 inh, ALOX12 inhib)
CN(C)S(=O)(=O)c1cc(NC(=O)COC(=O)Cc2ccc(Cl)cc2Cl)ccc1Cl	none
O=C(NOC(=O)c1ccccc1)c1ccccc1	ALDH1A1 inh 20µM (no result: Lamin A splicing, HPGD block, PNC inhibitor, ALOX12 inhib)
CN(c1ccc(OCc2nnc(-c3ccccc3)o2)cc1)S(=O)(=O)c1ccccc1	HPGD block 7.9µM, PNC inhibitor inconclusive
Cc1oc2c(c1C(=O)c1ccccc1)C(=O)C(=O)c1ccccc1-2	Lamin A splicing inconclusive, HPGD block inconclusive
COc1ccccc1N1CCN(C(=O)c2cc3c(=O)n(C)c4ccccc4c3n2C)CC1	PNC inhibitor -88, ALDH1A1 inh inconclusive
CCOc1cc2c(cc1OCC)C(CC(=O)O)N(C(=O)Nc1ccc(Br)c(C)c1)CC2 (configuration not stated)	none (no result: HPGD block, PNC inhibitor, ALDH1A1 inh, ALOX12 inhib)
Cc1ccc2c(ccc(=S)n2C)c1	Lamin A splicing inconclusive (no result: HPGD block, PNC inhibitor, ALOX12 inhib)
CCc1ccccc1N(C)S(=O)(=O)c1ccc2[nH]cc(C(=O)NCCOC)c(=O)c2c1	none (no result: HPGD block, PNC inhibitor, ALDH1A1 inh, ALOX12 inhib)
NC(N)=NC[C@@H]1COC2(CCCCC2)O1	none (no result: PNC inhibitor)
Cc1ccc(C)c(CNC(=O)CCn2cccn2)c1	none (no result: HPGD block, PNC inhibitor, ALDH1A1 inh, ALOX12 inhib)
Cc1ccc(NC2=C/C(=N\S(=O)(=O)c3cccs3)c3ccccc3C2=O)c(C)c1	Lamin A splicing inconclusive
Cc1ccccc1-c1cc(N(C)C)ncn1	ALDH1A1 inh inconclusive (no result: HPGD block, PNC inhibitor, ALOX12 inhib)
Cc1ccc(-n2ncc3c(N4CCN(C)CC4)ncnc32)cc1C	none (no result: HPGD block, PNC inhibitor, ALDH1A1 inh, ALOX12 inhib)
O=C(CSc1nnc(Nc2ccccc2F)s1)Nc1cccc(S(=O)(=O)N2CCCCC2)c1	Lamin A splicing inconclusive, ALDH1A1 inh 22.4µM
Cc1ccc(S(=O)(=O)N2CCN(C(=O)CSc3nc4ccccc4c(=O)[nH]3)CC2)cc1	PNC inhibitor inconclusive, ALDH1A1 inh 3.2µM
O=C(COc1ccccc1Cl)Nc1cnn(Cc2ccccc2)c1	PNC inhibitor -94.0, ALDH1A1 inh inconclusive
COc1cccc(CCc2nnc(CCC(=O)NC(C)c3c(C)nn(C)c3C)o2)c1 (configuration not stated)	none (no result: Lamin A splicing, HPGD block, PNC inhibitor, ALOX12 inhib)
CCOC(=O)C1(C(C)C)Oc2ccccc2C(c2ccc(OC)cc2)=C1C(=O)OC (configuration not stated)	HPGD block inconclusive (no result: Lamin A splicing, PNC inhibitor)
COc1cccc(C2=CC(c3ccccc3)n3ncnc3N2)c1 (configuration not stated)	HPGD block inconclusive, ALDH1A1 inh inconclusive
C(=C/c1ccccc1)/CN1CCN(C(c2ccccc2)c2ccccc2)CC1	Lamin A splicing inconclusive (no result: PNC inhibitor)
CN1[C@H](Cc2ccccc2)C=C[C@]1(C)C(=O)NCC1CC1	ALDH1A1 inh 28µM (no result: Lamin A splicing, PNC inhibitor)
CC1Cc2ccccc2N1C(=O)CSc1nnnn1C1CCCC1 (configuration not stated)	PNC inhibitor inconclusive, ALDH1A1 inh 2.5µM
Cc1ccc(CNC(=O)C(CC(C)C)N2Cc3ccccc3C2=O)cc1 (configuration not stated)	none (no result: HPGD block, PNC inhibitor, ALDH1A1 inh, ALOX12 inhib)
COc1cccc(CN(C(=O)Cn2nnc(-c3ccccc3F)n2)C(C(=O)NC(C)(C)C)c2ccncc2)c1 (configuration not stated)	ALDH1A1 inh 24µM (no result: HPGD block, PNC inhibitor, ALOX12 inhib)
CCOC(=O)C1CCCCN1Cc1cccc(OC)c1OC (configuration not stated)	ALDH1A1 inh inconclusive
COc1ccc(NC(=O)C2C3CCC4C(CCC32)C4(Cl)Cl)cc1 (configuration not stated)	none
NC(=O)c1ccc(-n2c(CCC(=O)O)ccc2-c2cccs2)cc1	ALDH1A1 inh 3.2µM (no result: Lamin A splicing, HPGD block, PNC inhibitor, ALOX12 inhib)
NC(=O)Cc1nc2scc(-c3ccccc3)c2c(=O)[nH]1	ALDH1A1 inh 12.6µM (no result: HPGD block, PNC inhibitor, ALOX12 inhib)
COc1cc(CNc2nc(C)c([N+](=O)[O-])c(C)c2C#N)cc(OC)c1	ALDH1A1 inh 3.98µM
COc1cc(CNn2c(C)n[nH]c2=S)cc(Br)c1OCc1ccc(F)cc1	Lamin A splicing inconclusive, HPGD block 15.8µM, ALDH1A1 inh 28.2µM
CN(Cc1ccco1)c1ncncc1-c1cccc(NS(C)(=O)=O)c1	ALDH1A1 inh inconclusive (no result: HPGD block, PNC inhibitor, ALOX12 inhib)
COc1ccc2nc(N(Cc3cccnc3)C(=O)c3ccc(Cl)cc3)sc2c1	none (no result: HPGD block, PNC inhibitor, ALDH1A1 inh, ALOX12 inhib)
C[C@H](NC(=O)Cn1cncn1)c1ccccc1	PNC inhibitor -100
COc1ccc(-c2cnc(SCC(=O)Nc3ccc4c(c3)OCO4)n2Cc2ccco2)cc1	PNC inhibitor inconclusive, ALDH1A1 inh 11µM
Cc1nc2ccccc2c2nc(N)nn12	PNC inhibitor -100
CCOC(=O)C1CCCN(C2CC(=O)N(c3ccc(NC(C)=O)cc3)C2=O)C1 (configuration not stated)	ALDH1A1 inh 31.6µM (no result: Lamin A splicing, HPGD block, PNC inhibitor, ALOX12 inhib)
O=C(CN1CCCC(O)C1)N1c2ccccc2Sc2ccc(C(F)(F)F)cc21 (configuration not stated)	Lamin A splicing inconclusive (no result: HPGD block)
Cc1ccc(C)c(NC(=S)NNC(=O)c2csc3c2CCC(C)C3)c1 (configuration not stated)	Lamin A splicing inconclusive, PNC inhibitor -113, ALDH1A1 inh 10µM, ALOX12 inhib inconclusive
O=C(COC(=O)c1ccc([N+](=O)[O-])s1)NCc1ccc(F)cc1	ALDH1A1 inh 7.1µM

Source: PubChem BioAssay
